Source: PubChem BioAssay (NCI)
The panel holds about 83,000 compounds, 20% with a hit somewhere; the sample as a whole holds those more often.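 Growth was measured after 48 h exposure to one concentration of compound in 96-well plates. Values under 10 count as active.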 A number with no mark means an inactive call. Activity calls are given as the source filed them.

Legend:
Experiment in all cases: NCI-60 one-dose screen, 48 h (100 = growth as untreated, 0 = no growth, -100 = all killed)
Conditions in all cases: 10 µM
SR leukemia = tested on: SR leukemia
RPMI-8226 leukemia = tested on: RPMI-8226 leukemia
OVCAR-8 ovarian = tested on: OVCAR-8 ovarian
OVCAR-5 ovarian = tested on: OVCAR-5 ovarian
OVCAR-4 ovarian = tested on: OVCAR-4 ovarian
SK-OV-3 ovarian = tested on: SK-OV-3 ovarian
OVCAR-3 ovarian = tested on: OVCAR-3 ovarian
HS 578T breast = tested on: HS 578T breast
NCI/ADR-RES ovarian = tested on: NCI/ADR-RES ovarian
T-47D breast = tested on: T-47D breast
BT-549 breast = tested on: BT-549 breast
MDA-MB-435 melanoma = tested on: MDA-MB-435 melanoma
SW-620 colon = tested on: SW-620 colon
MCF7 breast = tested on: MCF7 breast
HCT-116 colon = tested on: HCT-116 colon
HCC-2998 colon = tested on: HCC-2998 colon
KM12 colon = tested on: KM12 colon

| SMILES | growth (SR leukemia) | growth (RPMI-8226 leukemia) | growth (OVCAR-8 ovarian) | growth (OVCAR-5 ovarian) | growth (OVCAR-4 ovarian) | growth (SK-OV-3 ovarian) | growth (OVCAR-3 ovarian) | growth (HS 578T breast) | growth (NCI/ADR-RES ovarian) | growth (T-47D breast) | growth (BT-549 breast) | growth (MDA-MB-435 melanoma) | growth (SW-620 colon) | growth (MCF7 breast) | growth (HCT-116 colon) | growth (HCC-2998 colon) | growth (KM12 colon) |
| --- | --- | --- | --- | --- | --- | --- | --- | --- | --- | --- | --- | --- | --- | --- | --- | --- | --- |
| COc1ccc(-c2nc(-c3nc4ccc(C)cc4[nH]3)cc3c2[nH]c2ccccc23)cc1 | 10.2% | 16.2% | 21.4% | 83.9% | 45.1% | 107% | 45.1% | 66.9% | 19.4% | 32.7% | 71.7% | 46% | 81.4% | 36.1% | 19.3% | 48.9% | 21% |
| COc1cc(/C=C2\CCCC3=C2NC(N)=NC3c2cc(OC)c(OC)c(OC)c2)cc(OC)c1OC (stereo not given) | 1.07% (active) | -15.4% (active) | -35.8% (active) | 6.85% (active) | 27% | 7.16% (active) | -17.7% (active) | 37% | 3.96% (active) | 27.5% | -38.7% (active) | -17.9% (active) | -22.3% (active) | 43% | -81.6% (active) | -35.2% (active) | -75.8% (active) |
| O=C(Nc1ccc(OCc2nnc(-c3ccc(Cl)cc3)o2)c(F)c1)Nc1ccc(Cl)c(C(F)(F)F)c1 | -15.4% (active) | -22.2% (active) | 11.6% | 26.6% | 17.2% | 35.2% | 0.829% (active) | 14.5% | 7.99% (active) | 4.57% (active) | -13.9% (active) | 8.01% (active) | 15.7% | 3.17% (active) | 2.12% (active) | 9.15% (active) | 3.14% (active) |
| O=C(O)c1cn(C2CC2)c2cc(N3CCN(C(=O)c4cc(-c5ccc(Cl)cc5)nc5ccccc45)CC3)c(F)cc2c1=O | 47.4% | 81.8% | 89.9% | 98.2% | 98.6% | 77.9% | 100% | 94% | 98.9% | 86.7% | 83.5% | 95.6% | 97.5% | 89.7% | 84.3% | 99.2% | 102% |
| COc1ccc(C2CC(c3cccs3)=NN2c2ccc(S(N)(=O)=O)cc2)cc1 (stereo not given) | 83% | 61.2% | 84.4% | 95.4% | 107% | 88.5% | 92.5% | 97.4% | 77.4% | 85.1% | 99.7% | 82% | 100% | 75% | 70.7% | 92.5% | 91.5% |
| COc1cc(-c2csc(NC(=O)Nc3ccc(Cl)c(C(F)(F)F)c3)n2)cc(OC)c1OC | 0.909% (active) | -7.41% (active) | 4.2% (active) | 18.4% | -1.69% (active) | 2.04% (active) | -19% (active) | 16.8% | -8.03% (active) | -9.38% (active) | -13% (active) | -7.7% (active) | 18.1% | -9.68% (active) | -19.6% (active) | 21.4% | 9.25% (active) |
| COc1cc(C2C(C#N)=C(N)Oc3cc(O)ccc32)cc(OC)c1OC (stereo not given) | 11.4% | 15.5% | 34.4% | 35.5% | 49.7% | 44.2% | -38.2% (active) | 20% | 38.4% | 16% | 58.5% | -44.9% (active) | 21.4% | 19.9% | 17.8% |  | 15.8% |
| COc1ccc(-c2n[nH]nc2-c2cc(OC)c3c(c2OC)OCO3)cc1 | 10.8% | 25.1% | 43% | 44.2% | 51.8% | 52.7% | -11.5% (active) | -5.63% (active) | 2.06% (active) | 27.9% | 16.8% | -12.3% (active) | 19.4% | 27.7% | 25.6% | 39.6% | 31.9% |
| COC(=O)c1cc2oc(/C=C3/SC(=S)N(N)C3=O)cc2n1Cc1ccccc1 | 20.8% | -4.46% (active) | 31.1% | 72.6% | 51% | 98.2% | 55% | -27.4% (active) | 52.5% | 75.6% | 36.5% | 19.2% | -43.3% (active) | 21% |  | 80.2% | 58.9% |
| Cc1cc(CSc2ccccc2C(=O)N2CC=C(c3ccccc3)CC2)on1 | 85.3% | 84.9% | 111% | 87.3% | 89.2% | 107% | 107% | 100% | 90.7% | 75.5% | 101% | 98% | 97.6% | 94.9% | 93.1% | 93.3% |  |
| COc1cccc2ccc(CC(O)(c3ccccc3)c3ccccc3)nc12 | 82.3% | 90.7% | 91.5% | 115% | 51.2% | 93.3% | 80.3% | 103% | 94.4% | 43.7% | 94.1% | 106% | 98.7% | 24.6% | 77.1% | 97.1% | 67.3% |
| CC(=O)Oc1cc(OC(C)=O)c2ccccc2c1OC(C)=O | 69.4% | 72.5% | 81.9% | 115% | 86% | 76.8% | 84.1% | 83% | 88.9% | 61.4% | 92.4% | -57.4% (active) | 91.9% | 56.8% | 80.1% | 110% |  |
| COc1cc(N)c2ncccc2c1SC | 90.4% | 100% | 98.4% | 101% | 105% | 108% | 105% | 92.5% | 99.1% | 93.1% | 102% | 110% | 104% | 104% | 99.3% | 102% | 102% |
| CC1C(=NC(=O)c2cnccn2)C(C)C(c2ccc(Cl)cc2)NC1c1ccncc1 (stereo not given) | 126% | 69.1% | 88.3% | 103% | 122% | 94.4% | 113% | 125% | 90.3% | 78% | 95.4% | 96.9% | 111% | 91.3% | 73.6% | 115% | 95.8% |
| COc1ccc(Cc2cnc(N)nc2N)cc1OC | 98.9% | 102% | 96.2% | 100% | 106% | 96% | 106% | 105% | 99.7% | 101% | 106% | 107% | 98.7% | 100% | 99.8% | 105% | 110% |
| O=C(CCNC(=O)c1nc(-c2ccccc2)n(-c2ccc(Cl)cc2)n1)NO | 98.6% | 103% | 108% | 96.4% | 106% | 92.4% | 98.7% | 107% | 109% | 78.7% | 115% | 106% | 106% | 102% | 94% | 93.5% | 93.7% |
| CCN(CC)CCN1c2nc3ccccc3cc2Sc2cc3ccccc3nc21 | -53% (active) | -15.9% (active) | 7.3% (active) | 13.6% | 15.8% | 46% | 27.1% | 12.4% | 4.85% (active) | 73.5% | -92.4% (active) | -25% (active) | -29.7% (active) | -100% (active) | -45.4% (active) | -99% (active) |  |
| COc1cc(NC(=O)C2=C(N3CCOCC3)/C(=C/c3ccc(Cl)cc3)CC2)cc(OC)c1OC | 35.1% | 33.2% | 72.7% | 103% | 83.2% | 114% | 85.9% | 95.2% | 72.5% | 71.1% | 103% | 75.3% | 100% | 73.3% | 65.7% |  | 97.3% |
